The source made the active and inactive calls. A call without a number means that no potency is given here. The call rests on the fitted dose curve; in most records, active means well fitted activation curve with a large enough effect; inconclusive means small, poorly fitted or top-dose-only effect; inactive means no such curve, though single readings can be large or run the other way.
The compounds below were run against Parathyroid hormone/parathyroid hormone-related peptide receptor (Homo sapiens) (UniProt Q03431) (assay: qHTS for PTHR1 Agonists: Optimization Screen against the NCGC LOPAC library (AID 1347079)). Details: HEK293 GP2 PTHR1 GloSensor cAMP luminescence, 1 h; series mostly up to 57.1 µM.
Chain of Parathyroid hormone/parathyroid hormone-related peptide receptor (Homo sapiens) (Q03431 whole entry, looked up): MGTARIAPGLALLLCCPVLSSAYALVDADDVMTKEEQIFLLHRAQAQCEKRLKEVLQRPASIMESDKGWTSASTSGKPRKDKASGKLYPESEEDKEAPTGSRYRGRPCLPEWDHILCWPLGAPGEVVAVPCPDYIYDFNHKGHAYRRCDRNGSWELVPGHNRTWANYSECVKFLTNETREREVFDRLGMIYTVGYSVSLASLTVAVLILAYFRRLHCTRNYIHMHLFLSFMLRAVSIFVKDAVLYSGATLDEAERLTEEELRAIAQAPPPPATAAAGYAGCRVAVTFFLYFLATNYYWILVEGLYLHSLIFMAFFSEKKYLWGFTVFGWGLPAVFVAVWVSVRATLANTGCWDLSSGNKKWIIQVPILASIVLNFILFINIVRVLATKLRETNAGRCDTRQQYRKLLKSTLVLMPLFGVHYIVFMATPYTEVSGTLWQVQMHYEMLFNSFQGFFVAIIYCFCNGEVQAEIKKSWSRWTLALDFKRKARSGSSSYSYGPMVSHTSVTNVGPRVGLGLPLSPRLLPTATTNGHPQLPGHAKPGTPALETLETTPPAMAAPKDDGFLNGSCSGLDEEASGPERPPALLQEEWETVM
Source text: The goal of the proposed studies is to discover new compounds that act as potent agonists on the parathyroid hormone receptor type-1 (PTHR1). The PTHR1 plays critical roles in maintaining blood calcium and phosphate levels, as well as in controlling bone remodeling. PTHR1 agonists could thus be useful for treating diseases such as hypoparathyroidism and osteoporosis. In the former disease, an agonist drug would help maintain normal blood calcium and phosphate levels under conditions of parathyroid hormone deficiency. In the latter disease, an agonist drug would stimulate new bone formation and thus reduce the risk of fracture, under conditions of bone fragility, as occurs in aging. We performed an optimization assay of the quantitative high-throughput screening (qHTS) for the parathyroid hormone receptor type-1 (PTHR1) against the NCGC LOPAC library collection of […] compounds using a unique HEK-293-derived cell line (GP2) that expresses the PTHR1 and a GloSensor cAMP reporter construct. Increase in signal (activation / agonist) is the desired outcome for compounds of interest. NIH Chemical Genomics Center [NCGC] NIH Molecular Libraries Probe Production Centers Network [MLPCN] MLPCN Grant: P01 DK011794 Assay Submitter (PI): Thomas Gardella PhD, Massachusetts General Hospital
Reagents / Controls: M-PTH (1-15) peptide hormone fragments was provided by the assay provider and was used as a control. Column 1 was treated with M-PTH titration (1:2 dilution) beginning with a final concentration of 10uM. Column 2 was treated with M-PTH final concentration of 10uM. Columns 3 and 4 were treated with DMSO only to assess background and noise signal. Assay Steps: Four microLiter of cells suspension was dispensed in a 1536-well assay plate at a final density of 3000 cells/well. The plates were incubated overnight, after which 4uL of 0.5mM of BloTium Luciferin plus 0.5mM IBMX was added. Next, the plate was incubated at 37C for 1hr before 23nL of compound (at various final concentrations from 40uM to 0.32uM) and control were added using a 1536-well array Kalypsys pin-tool. The treated plates were again incubated at 37C for another hour. Luminescence signal was obtained using the PerkinElmer ViewLux plate reader after 15min or room temperature incubation.

| Structure (SMILES) | Potency |
| --- | --- |
| Cn1c(=O)c2[nH]c(C3CCCC3)nc2n(C)c1=O | inactive |
| NC(Cc1cccc(-c2ccccc2CP(=O)(O)O)c1)C(=O)O (stereo not given) | inactive |
| CC[C@H](NC(=O)c1c(C)c(-c2ccccc2)nc2ccccc12)c1ccccc1 | inactive |
| NC/C=C\C(=O)O | inactive |
| COC(=O)C(C)(N)Cc1ccc(O)cc1 (stereo not given) | inactive |
| CCCCS(=N)(=O)CC[C@H](N)C(=O)O (stereo not given in full) | inactive |
| COc1ccc(CCN(C)CCc2ccc(OC)c(OC)c2)cc1OC | inactive |
| CCCn1c(=O)c(C)cn2nc(N)nc12 | inactive |
| CCn1c(=O)[nH]c2cc(Cl)c(Cl)cc21 | inactive |
| Nc1ccc(-c2ccc3ccccc3n2)cc1 | inactive |
| CC(C)(C)c1ccc(/C=C/C(=O)Nc2ccc3c(c2)OCCO3)cc1 | inactive |
| Cn1cc(C(=O)OCC2CCN(CCNS(C)(=O)=O)CC2)c2ccccc21 | inactive |
| COc1cc(C(O)CO)ccc1O (stereo not given) | inactive |
| Cn1cc(C(F)(F)F)nc1-c1ccc(OCC(O)CNCCOc2ccc(O)c(C(N)=O)c2)cc1 (stereo not given) | inactive |
| Cc1cc2c(cc1Cl)N(C(=O)Nc1ccnc3ccccc13)CC2 | inactive |
| Cc1cccc(C2CN(C)CCc3c2cc(O)c(O)c3Cl)c1 (stereo not given) | inactive |
| O=C(O)c1cc(=O)cc(C(=O)O)[nH]1 | inactive |
| O=c1cc(O)cc(/C=C/c2ccc(O)c(O)c2)o1 | inactive |
| CNc1cc(NS(=O)(=O)c2ccc(N)cc2)nc(NC)n1 | inactive |
| CN1CCCC1CCOC(C)(c1ccccc1)c1ccc(Cl)cc1 (stereo not given) | inactive |

| Structure (SMILES) | Potency |
| --- | --- |
| c1ccc(C2CN3CCSC3=N2)cc1 (stereo not given) | inactive |
| NC(C(=O)N[C@@H]1C(=O)N2C(C(=O)O)=C(Cl)CS[C@H]12)c1ccccc1 (stereo not given in full) | inactive |
| N[C@H](C(=O)O)[C@H](O)C(=O)O | inactive |
| NC(N)=NC(N)=Nc1ccccc1 | inactive |
| N[C@@H](Cc1c[nH]c2ccccc12)C(=O)O | inactive |
| COc1ccc(NC(=O)c2ccc(-c3ccc(-c4noc(C)n4)cc3C)cc2)cc1N1CCN(C)CC1 | inactive |
| CCCn1c(=O)c2[nH]c(-c3ccc(S(=O)(=O)O)cc3)nc2n(CCC)c1=O | inactive |
| O=C(O)C1CCCNC1 (stereo not given) | inactive |
| COC(=O)[C@H](NC(=O)c1cc(-c2ccccc2)nc2ccccc12)c1ccccc1 | inactive |
| O=c1[nH]c2ccccc2c2ccccc12 | inactive |
| NC(N)=N[C@@H](CCC(=O)O)C(=O)O | inactive |
| C=C1C[C@@]23CC[C@H]4[C@@](C)(CCC[C@@]4(C)C(=O)O)[C@@H]2CC[C@]1(O)C3 | inactive |
| N[C@@H](CCC(=O)N[C@H](CSN=O)C(=O)NCC(=O)O)C(=O)O | inactive |
| NC(=O)c1cc[n+](CC2=C(C(=O)O)N3C(=O)[C@@H](NC(=O)[C@@H](c4ccccc4)S(=O)(=O)[O-])[C@H]3SC2)cc1 | inactive |
| CC1=C(C(=O)O)N2C(=O)[C@@H](NC(=O)C(N)C3=CCC=CC3)[C@H]2SC1 (stereo not given in full) | inactive |
| CN1Cc2sccc2C(c2ccc(O)c(O)c2)C1 (stereo not given) | inactive |
| CCCCCCN(CCCCCC)C(=O)Cc1c(-c2ccc(F)cc2)[nH]c2ccccc12 | inactive |
| NCC(O)c1ccc(O)c(O)c1 (stereo not given) | inactive |
| CSC(N)=NCCC[C@H](N)C(=O)O | inactive |
| COc1ccccc1N1CCN(CCCNc2c(C)c(=O)n(C)c(=O)n2C)CC1 | inactive |

Reference: PubChem BioAssay (NCATS)
